# Data reported in PubChem BioAssay AID504652 (National Center for Advancing Translational Sciences (NCATS), 2011).
# Values joined by “and” are separate entries in the source; they are usually repeats but may differ in a detail not shown here. Identical values can stand only once. In all, about 360,000 compounds went through this assay and about 11,000 (3.1%) were called active. No stated cut-off is given here; in the data, active means activity change below about -30%; inactive means the rest. The full list was thinned out, with actives kept by preference.
# Target: D(1A) dopamine receptor (Homo sapiens) (UniProt P21728)
# Sequence (P21728 whole entry, looked up): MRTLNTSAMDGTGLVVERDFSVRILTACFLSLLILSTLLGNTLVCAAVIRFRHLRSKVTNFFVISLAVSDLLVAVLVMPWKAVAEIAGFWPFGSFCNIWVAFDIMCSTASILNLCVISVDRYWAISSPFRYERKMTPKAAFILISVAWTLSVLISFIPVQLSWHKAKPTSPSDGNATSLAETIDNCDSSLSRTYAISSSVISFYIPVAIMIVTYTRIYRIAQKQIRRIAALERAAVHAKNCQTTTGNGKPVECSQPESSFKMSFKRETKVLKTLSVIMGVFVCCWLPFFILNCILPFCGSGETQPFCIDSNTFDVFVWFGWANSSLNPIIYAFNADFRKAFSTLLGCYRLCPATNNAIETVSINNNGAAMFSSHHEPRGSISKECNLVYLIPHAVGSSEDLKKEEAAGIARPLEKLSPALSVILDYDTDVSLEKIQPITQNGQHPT
# Assay: Antagonist of Human D 1 Dopamine Receptor: qHTS
# Conditions: HEK293 TREx D1 cells, calcium flux, dopamine EC80; at 10 µM; hits give low values
# Outline: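 Compound effects on dopamine-evoked calcium signalling were measured in tetracycline-induced HEK293 Trex D1 cells. Dopamine at EC80 followed a 180 s compound pre-read, and fluorescence was tracked kinetically for 180 s more.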
# On the % scale 0 is the no-effect control and ±100 the full control effect.
row,SMILES,"activity change, negative = inhibition"
1,COc1ccccc1C(=O)OCc1cc(=O)n2nc(-c3cccs3)sc2n1,-28% (inactive)
2,Cc1ccccc1NC(=O)Cc1nc(COC(=O)c2ccc(C(F)(F)F)cc2)cs1,-34.6% (active)
3,COc1ccc(C(=O)COC(=O)c2ccc3ccccc3n2)cc1,-5.41% (inactive)
4,CCCCSc1ncnc2c1sc1nc(N3CCOCC3)c3c(c12)CCCC3,3.48% (inactive)
5,O=c1onc(-c2c(F)cccc2F)n1-c1ccccc1Cl,-36.4% (active)
6,COc1cc(NC(=O)CN2CCN(S(=O)(=O)c3ccc(Br)cc3)CC2)cc(OC)c1,-5.38% (inactive)
7,Cn1cc(S(=O)(=O)N2CCCCCC2)cc1C(=O)N1CCN(c2ccc(F)cc2)CC1,5.3% (inactive)
8,O=C(Nc1ccc2c(c1)OCO2)C1CC1(Cl)Cl (centres undefined),-9.18% (inactive)
9,C=C(Cl)COC(=O)C1C2C=CC(C2)C1C(=O)O (centres undefined),6.01% (inactive)
10,CN1CCN(S(=O)(=O)c2ccc(N3CCN(c4ccccc4O)CC3)c([N+](=O)[O-])c2)CC1,7.38% (inactive)
11,Cc1ccccc1CN1C(=O)c2ccccc2Sc2ccc(C(=O)NCCCN3CCOCC3)cc21,-9.56% (inactive) and -12% (inactive)
12,COc1ccccc1C(=O)NCCn1cc(SCc2ccccc2Cl)c2ccccc21,-10.4% (inactive)
13,CCOc1ccccc1CNC(=O)c1ccc2c(c1)nc1n2CCC(C)C1 (centres undefined),-12.2% (inactive)
14,Cc1ccc(-c2cc(C(F)(F)F)c(C#N)c(SCC(=O)Nc3ccccc3)n2)cc1,-36.2% (active)
15,CCOc1ccccc1CNC(=O)c1ccc(-n2c(C)cc3c2CCC(C)C3)cc1 (centres undefined),6.61% (inactive)
16,O=C(/C=C/c1cn(CC(O)CN2CCc3ccccc32)c2ccccc12)c1ccc(Br)cc1 (centres undefined),-3.99% (inactive)
17,Cc1nc2sc(C)c(C)n2c(=O)c1S(=O)(=O)NCCc1ccc(Cl)cc1,-2.78% (inactive)
18,Cc1ccccc1NC(=O)Cn1c(=O)n(CC2CCC(C(=O)NCCc3ccccc3)CC2)c(=O)c2ccccc21 (centres undefined),-13.6% (inactive)
19,CNC(=O)CN1C(=O)c2cccnc2Sc2ccccc21,2.47% (inactive)
20,Cc1ccccc1S(=O)(=O)N1[C@@H](c2cccc(Cl)c2)C(C(=O)O)=CC[C@H]1c1ccc(Cl)cc1,-39.7% (active)
21,Cc1ccc(N(C)C(=O)C2CCN(S(=O)(=O)c3ccc4c(c3)CCCN4C(=O)C3CCC3)CC2)cc1,10.1% (inactive)
22,CC1CCCN(Cc2c(O)ccc3c(=O)c(Oc4ccc(C(C)(C)C)cc4)c(C(F)(F)F)oc23)C1 (centres undefined),11.8% (inactive)
23,Fc1ccc2[nH]c3c(N4CCN(Cc5ccc6c(c5)OCO6)CC4)ncnc3c2c1,-7.57% (inactive)
24,CCC1(C)Cc2c(sc3[nH]c(=S)n(Cc4ccccc4)c(=O)c23)CO1 (centres undefined),-1.45% (inactive)
